This passage reports Potency results from PubChem BioAssay AID504465 (National Center for Advancing Translational Sciences (NCATS), 2011).

Hit rate of the full screen: of about 2,100 compounds, about 210 (10%) were called active. Another 53% or so got no clear call; they are omitted. Calls follow the shape of the dose curve; as a rule, active = well fitted inhibition curve with a large enough effect; inconclusive = small, poorly fitted or top-dose-only effect, or effect the other way; inactive = no such curve, though single readings can be large or run the other way. The list shows a part of the results. A call without a number means that no potency is given here.
Potency is read from the fitted curve at half-maximal effect.

The experiment is described as follows: IN Cell qHTS Assay for Inhibitors of the mTORC1 Signaling Pathway in MEF (Tsc2-/-, p53-/-) Cells: Sytravon. Also: nearly all actives have a fitted effect of over 60% in size. The following applies: phospho-rpS6 immunofluorescence, 24 h; series mostly up to 38.3 µM. Put shortly: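 Tsc2-/-, p53-/- MEFs (empty-vector) treated with compound 24 h at 37 degree Celsius, then fixed and stained for phospho-rpS6 Ser235/236 (Alexa-488) plus Hoechst. Reported as % positive cells, thresholds set against 7.5 nM rapamycin and DMSO wells.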
`CCOc1ccc(N(C(=O)Cn2nnc3ccccc32)C(C(=O)NCc2ccccc2)c2ccc(OC)cc2)cc1` (stereo not given): the Potency entry was “inactive”.
The result for `COc1cc(/C=C/c2nc(C#N)c(N3CCCCCC3)o2)cc(OC)c1OC` reads “inactive”; that for `CC(C)CN(CC(C)C)S(=O)(=O)c1ccc(C(=O)Nc2sc3c(c2C(N)=O)CC(C)(C)NC3(C)C)cc1`, “inactive”.
The result for `CCOc1ccc(-c2nnc(SCC(=O)Nc3cccc(OC)c3)nc2-c2ccc(OCC)cc2)cc1` reads “inactive”; that for `CCOc1ccc(NC(=O)c2nc(S(=O)(=O)Cc3ccccc3F)ncc2Cl)cc1`, 3.69 µM (active); that for `CC1C(=O)Nc2ccc(S(=O)(=O)Nc3ccccc3Br)cc2NC1=O` (stereo not given), “inactive”.
In the case of `COc1ccc(CCN2C(=O)c3[nH]nc(-c4ccccc4O)c3C2c2ccccc2)cc1` (stereo not given), the Potency entry was “inactive”.
For the molecule `CCN1CCc2c(sc(NC(=O)c3ccc(S(=O)(=O)N4CCCC(C)C4)cc3)c2C(=O)OC)C1` (stereo not given), the Potency entry is “inactive”.
For the molecule `CC1=Nc2cc(C(=O)NC(C)C)ccc2Sc2ccc(C)cc21`, the Potency result was “inactive”.
Take `COc1cccc(C2CC(=O)Nc3cc4c(cc32)OCCO4)c1OC` (stereo not given): the Potency entry is “inactive”.
In the case of `CCOc1ccc(-c2cc(CCCC(=O)NCCc3ccc(OC)c(OC)c3)no2)cc1`, the Potency entry was “inactive”.
The result for `CCSc1ncc(Cl)c(C(=O)Nc2ccc(S(=O)(=O)N3CCCCC3CC)cc2)n1` (stereo not given) reads “inactive”.
For `O=C(Nc1ccc(Cl)cc1)C1CCC(CNS(=O)(=O)c2ccc(Br)s2)CC1` (stereo not given), the Potency result was “inactive”.
With `COc1ccc(-c2nc(SCC(=O)Nc3ccc4c(c3)OCO4)c(-c3ccc(OC)cc3)[nH]2)cc1`, the Potency entry is “inactive”.
For the molecule `Cc1cccc(Nc2nc(Nc3cccc(C)c3)nc(N3CCOCC3)n2)c1`, the Potency was 1.47 µM (active).
`CCN(CC)CCCNc1cc(-c2ccccc2)nc(C)n1`: the Potency entry is “inactive”.
The result for `CC(C)c1ccc(C2CC(=O)Nc3cc4c(cc32)OCCO4)cc1` (stereo not given) reads “inactive”.
Turning to `CCOC(=O)C1CCN(C(=O)CSc2c3c(nc4ccc(Cl)cc24)CCCC3)CC1`, the Potency entry is “inactive”.
To `O=C(NCc1ccccc1)c1nc(S(=O)(=O)Cc2ccccc2)ncc1Cl` belongs 18.5 µM (active).
`COc1ccc(NC(=O)CSCc2cnn(-c3ccccc3)c2-n2cccc2)cc1`: the Potency result was “inactive”.
Turning to `COc1ccc(S(=O)(=O)N(Cc2nc(-c3cccc(C)c3)no2)C2CCCCC2)cc1`, the Potency result was “inactive”.
For `COc1ccc(C2(Nc3cccc(C(=O)O)c3C)C(=O)c3ccccc3C2=O)cc1`, the Potency entry was “inactive”.
Turning to `COc1ccc(CCNC(=O)C(C)n2nc(C)c3sc4ccccc4c3c2=O)c(OC)c1` (stereo not given), the Potency was 4.65 µM (active).
In the case of `Cc1ccc(NC(=O)c2nc(S(=O)(=O)Cc3cccc(C)c3)ncc2Cl)cc1`, the Potency is 6.56 µM (active).
With `CCOC(=O)c1cc(-c2ccc(C)cc2)n(CC(=O)Nc2ccccc2F)c1C`, the Potency is 14.7 µM (active).
As to `Cc1ccc(C(=O)Nc2c(C(=O)NCc3ccc(Cl)cc3)sc3nc(C)cc(C)c23)cc1`, the Potency was 11.7 µM (active).
Turning to `CCCCS(=O)(=O)c1oc(-c2cccs2)nc1S(=O)(=O)c1ccc(F)cc1`, the Potency was 3.69 µM (active).
To `Cc1cccc(N2CCN(C(=O)Cn3c(=O)c4cccn4c4ccc(F)cc43)CC2C)c1` (stereo not given) belongs “inactive”.
Take `CC(=O)c1ccc(N2CCN(C(=O)C3CCCN(S(=O)(=O)c4ccc(Br)s4)C3)CC2)cc1` (stereo not given): the Potency result was “inactive”.
In the case of `Cc1ccccc1Nc1c(-c2cccc(N(C)C)c2)nc2ccc(Br)cn12`, the Potency result is “inactive”.
Take `Cn1nnnc1SCCCNCc1cccc(OCc2ccccc2Cl)c1`: the Potency entry was “inactive”.
Take `COc1cccc(C2C(C(N)=O)=C(C)Nc3nc(CCCO)nn32)c1` (stereo not given): the Potency result is “inactive”.
To `Cc1ccc(Nc2cc(C)nc3nc(Cc4ccc(Cl)cc4)nn23)cc1` belongs “inactive”.
Consider `CCOc1ccc(/C=C/c2nc(C#N)c(NCCCN(C)C)o2)cc1`, for which the Potency entry was “inactive”.
For the molecule `CCCCN1C(C(=O)c2ccccc2)=C(OC(C)=O)c2ccccc2S1(=O)=O`, the Potency entry was “inactive”.
For `COc1ccccc1N1CCN(C(=O)c2nc(SC)ncc2Cl)CC1`, the Potency entry was “inactive”.
Regarding `COc1ccc2ncc3c(-c4ccc(C)c(C)c4)nn(CC(=O)Nc4ccccc4)c3c2c1`, the Potency result was “inactive”.
To `CCCCN1C(=O)C(O)(c2c[nH]c3ccccc23)c2cc(Br)ccc21` (stereo not given) belongs “inactive”; to `CCC(C)S(=O)(=O)c1oc(-c2cccs2)nc1S(=O)(=O)c1ccccc1` (stereo not given), 1.47 µM (active).
Turning to `Cc1ccc(NC(=O)c2ccc(F)c(S(=O)(=O)NCCc3ccccc3)c2)cc1F`, the Potency entry was “inactive”.
For `CCOc1cc(C2C(C(=O)OC)=C(C)NC3=C2C(=O)c2ccccc23)cc(Br)c1OCC` (stereo not given), the Potency entry is “inactive”.
The result for `CCCOC(=O)c1cccc(NC(=O)c2c(-c3ccccc3Cl)noc2C)c1` reads “inactive”.
`Cc1cccc(NC(=O)c2ccc(F)c(S(=O)(=O)NCc3ccc4c(c3)OCO4)c2)c1`: the Potency result is “inactive”.
As to `O=C(Cn1cc(SCc2ccc(Cl)cc2)c2ccccc21)N1CCCC1`, the Potency entry is “inactive”.
Regarding `Cc1cccc(Cn2c(=O)n(CCCC(=O)NCc3ccccc3Cl)c(=O)c3ccccc32)c1`, the Potency entry is “inactive”.
For `CCC1CN(C(=O)NCc2ccccc2)c2cc(C)ccc2O1` (stereo not given), the Potency result is “inactive”.
Regarding `CC1CCCCN1S(=O)(=O)c1ccc(C(=O)Nc2sc3c(c2C(N)=O)CC(C)(C)NC3(C)C)cc1` (stereo not given), the Potency result is “inactive”.
The result for `Cc1cc(NC(=O)C2CCC(CNS(=O)(=O)c3ccc(Br)s3)CC2)ccc1Br` (stereo not given) reads “inactive”; that for `CCOc1cc(CNc2ccc(O)cc2)cc(Cl)c1OCc1ccccc1`, “inactive”.
The result for `Cc1ccc(CNCc2c(C(=O)O)n(Cc3ccc(C)cc3)c3cc(C)ccc23)cc1` reads “inactive”; that for `Cc1cccc(C(=O)Nc2ccccc2SCc2cc(=O)c3cccc(C)c3[nH]2)c1`, “inactive”; that for `Cc1cc(C)cc(NS(=O)(=O)c2ccc(-c3cc(C)no3)s2)c1`, “inactive”.
The result for `Cc1cccc(Nc2nnc(-c3ccc(C)c(S(=O)(=O)N4CCN(C)CC4)c3)c3ccccc23)c1` reads 14.7 µM (active); that for `Cc1ccc(C)c(CN2CCC(CNC(=O)Nc3ccc(Br)cc3F)CC2)c1`, 14.7 µM (active); that for `Cc1nn(C(C)C(=O)NC2CCC(C)CC2)c(=O)c2c1sc1ccccc12` (stereo not given), 5.21 µM (active).
As to `c1ccc(CNc2ncnc3[nH]ncc23)cc1`, the Potency result is “inactive”.
On to `COc1ccc(CCNC(=O)c2cc3n(n2)CCCN(Cc2ccc(C)cc2)C3=O)cc1OC`, for which the Potency result is “inactive”.
To `CC1=C(c2ccc(C)c(C)c2)S(=O)(=O)N(Cc2ccc(C(=O)Nc3cc(F)ccc3F)cc2)C1=O` belongs “inactive”.
Consider `Cc1ccc2[nH]cc(C(c3ccccc3)c3ccc(Cl)s3)c2c1` (stereo not given), for which the Potency result is “inactive”.
To `CCNC(=O)c1c(NC(=O)c2nc(S(=O)(=O)CC)ncc2Cl)sc2c1CCCC2` belongs 2.07 µM (active).
